Screening results (PubChem)
This is one part of a sample in which hits are shown more often than they occur.
Shiga toxin inh – A qHTS for Small Molecule Inhibitors of Shiga Toxin; inhibition, % at 38.7 µM; 290,000 tested, 9.2% active; Vero cells, Shiga toxin protein synthesis inhibition reporter; in the data active means inhibition mostly above about 28%, no sharp cut-off; inactive means mostly below about 43%
Lassa entry inh – qHTS for Inhibitors of binding or entry into cells for Lassa Virus; Lassa virus pseudotype entry inhibition, cell reporter; Potency, µM (doses to about 37.9 µM), usual class: inhibitors; 300,000 tested, 1.2% active; AID 540256, 2011; calls by dose curve; tested in HEK293 cells; further: nearly all actives have a fitted effect of over 50% in size
AMA1 RON2 block – qHTS for Inhibitors of AMA1-RON; Towards Development of Antimalarial Drug Lead: Primary Screen; Plasmodium falciparum AMA1 (3D7) - RON2 peptide interaction; AlphaScreen AMA1-biotinylated RON2 peptide binding; Potency, µM (top dose mostly 58.2 µM), most hits filed as inhibitors; 360,000 tested, 0.2% active; AID 720542, 2013; further: nearly all actives have a fitted effect of over 45% in size
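AMA1 (3D7) with his tag at 25 nM final met compounds first, then biotinylated RON2 peptide at 25 nM; detection used donor plus acceptor beads, 10 µg/mL apiece, read by AlphaScreen after 30 min at room temperature.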
Cycloheximide cs – Cycloheximide Counterscreen for Small Molecule Inhibitors of Shiga Toxin; cell reporter, cycloheximide protein synthesis inhibition counterscreen; max response, %; 300,000 tested, 12% active; in the data active means max response mostly above about 13%, no sharp cut-off; inactive means mostly below about 14%; further: read at 38.3 µM for the half of the compounds with a filed dose
MARV entry inh – qHTS for inhibitors of binding or entry into cells for Marburg Virus | Potency, µM (titrated, usually from 37.8 µM), actives largely listed as inhibitors | Marburg virus pseudotyped entry inhibition, cell reporter | 300,000 tested, 1.8% active; calls by dose curve; tested in HEK293 cells
HeLa G2M arrest – Cell cycle validation with wells to cells screening paradigm; shares compounds with MARV entry inh; Potency, µM, actives largely listed as inhibitors; HeLa cell cycle G2/M arrest, Hoechst DNA content imaging; 25 tested, 60% active
WI-38 cytotox – High Content Assay for Compounds that inhibit the Assembly of the Perinucleolar Compartment: WI-38 Cytotoxicity | Potency, µM (highest dose often 46.1 µM), usual class: inhibitors | AID 2729, 2010 | 120 tested, under 10 active | shares compounds with MARV entry inh | WI-38 normal lung fibroblasts, ATPLite luminescence ATP viability, 24 h
PNC inh conf – High Content Assay for Compounds that inhibit the Assembly of the Perinucleolar Compartment: Confirmation of PNC Inhibition; Potency, µM (top dose mostly 46.1 µM), actives largely listed as inhibitors; shares compounds with MARV entry inh; 120 tested, 50% active; PC3M PTB-GFP, PNC prevalence imaging, 16 h
PC3M caspase – High Content Assay for Compounds that inhibit the Assembly of the Perinucleolar Compartment: PC3M Caspase 3/7 Activation; PC3M-GFP caspase 3/7 activation, luminescence, 24 h; activity change, positive = activation, % at 46.1 µM; 120 tested, under 10 active; shares compounds with MARV entry inh
Each line names hits and unclear results; the compound was inactive in the other large screens (follow-up assays come after a bar, where shown); ! = not active in a repeat. Unless noted, the call rests on the fitted dose curve; in most records, active means well fitted curve in the direction sought with a large enough effect; inconclusive means small, poorly fitted or top-dose-only effect, or another doubt; inactive means no such curve, though single readings can be large; an effect the other way counts as inactive or inconclusive.

Cc1[nH]nc(NCCO)c1[N+](=O)[O-]	none
O=C(N/N=C/c1cc2c3c(c1O)CCCN3CCC2)c1ccccc1O	Lassa entry inh 1.3µM, AMA1 RON2 block inconclusive, MARV entry inh 1.46µM | WI-38 cytotox inactive | PNC inh conf inconclusive | PC3M caspase inactive
CC(/C=C/c1ccccc1)=N/NC(=O)c1cc([N+](=O)[O-])cc([N+](=O)[O-])c1	Lassa entry inh inconclusive, MARV entry inh inconclusive | WI-38 cytotox inactive | PNC inh conf inconclusive | PC3M caspase inactive
Cc1cccc(NC2=C/C(=N/S(=O)(=O)c3cccs3)c3ccccc3C2=O)c1	Lassa entry inh 3.16µM, AMA1 RON2 block inconclusive, Cycloheximide cs 14.5, MARV entry inh inconclusive | WI-38 cytotox inconclusive | PNC inh conf 14.1µM | PC3M caspase inconclusive
Cc1c(NC(=O)COC(=O)c2cc(-c3ccc(-c4ccccc4)cc3)nc3ccccc23)c(=O)n(-c2ccccc2)n1C	Shiga toxin inh 83.6, Lassa entry inh 0.891µM, Cycloheximide cs 56.8, MARV entry inh 0.581µM | WI-38 cytotox 7.94µM | PNC inh conf 2µM | PC3M caspase inactive
COCCn1c(SC(C)C(=O)Nc2ncc(Cl)cc2Cl)nc2ccccc21 (centres undefined)	Lassa entry inh 1.41µM, MARV entry inh 2µM | WI-38 cytotox inactive | PNC inh conf 12.6µM | PC3M caspase inactive
C[N+]1=C(/C=N/O)CCCC1	none (no result: Shiga toxin inh, Lassa entry inh, AMA1 RON2 block, Cycloheximide cs)
COc1ccc(-c2nc(NC(=O)c3n[nH]c(=O)c4ccccc34)sc2C)cc1	Lassa entry inh 1.03µM, MARV entry inh 0.794µM | WI-38 cytotox inactive | PNC inh conf 3.98µM | PC3M caspase inactive
CCC(C)C(CO)NCCCn1cnc2c(SC)ncnc21 (centres undefined)	none (no result: Shiga toxin inh, Lassa entry inh, Cycloheximide cs, MARV entry inh)
Cc1cc(SC(C)C(=O)Nc2ncc(Cl)cc2Cl)nc2ccccc12 (centres undefined)	Lassa entry inh 5.8µM, MARV entry inh inconclusive | WI-38 cytotox inactive | PNC inh conf 11.2µM | PC3M caspase inactive
COc1ccc2nc3sc(C(=O)NCCCN4CCc5ccccc5C4)cc3cc2c1	Lassa entry inh inconclusive, Cycloheximide cs 27.6, MARV entry inh inconclusive | WI-38 cytotox inconclusive | PNC inh conf inactive | PC3M caspase inactive
COC(=O)c1cc(OC)c(OC)cc1NCC(=O)Nc1ccc(OC)c(OC)c1	AMA1 RON2 block inconclusive, MARV entry inh inconclusive
Brc1ccc(-c2noc(CCc3ccccc3)n2)cc1	MARV entry inh inconclusive (no result: Shiga toxin inh, Cycloheximide cs)
Cc1cccc(C)c1NC(=O)CSc1nc2ncccc2o1	none (no result: Shiga toxin inh, AMA1 RON2 block, Cycloheximide cs, MARV entry inh)
COc1ccc2c(c1)C(=O)N(c1ccccc1C)C(=O)C2(C)C	none
O=C(Nc1cccnc1)c1cccs1	Lassa entry inh inconclusive, MARV entry inh inconclusive | WI-38 cytotox inactive | PNC inh conf 8.91µM | PC3M caspase inactive
CCC(Sc1nncn2c1cc1occc12)C(=O)Nc1ccc(C)c(Cl)c1 (centres undefined)	none (no result: Shiga toxin inh, AMA1 RON2 block, Cycloheximide cs, MARV entry inh)
CCOC(=O)c1c(NC(=O)c2c(-c3ccccc3)noc2C)sc(C)c1-c1ccccc1	Lassa entry inh inconclusive, MARV entry inh 0.126µM | WI-38 cytotox inactive | PNC inh conf 1.58µM | PC3M caspase inactive
O=C(Cc1ccccc1)Nc1ccc(NC(=S)NC(=O)c2ccccc2)cc1	none
Cc1nc2ccc(NS(=O)(=O)c3ccccc3Cl)cc2s1	none (no result: Shiga toxin inh, Lassa entry inh, Cycloheximide cs, MARV entry inh)
CSCCC(NS(=O)(=O)c1ccc2c(c1)oc(=O)n2C)C(=O)NCCc1ccc(C)cc1 (centres undefined)	none (no result: Shiga toxin inh, AMA1 RON2 block, Cycloheximide cs, MARV entry inh)
COCC(C)NC(=O)c1cc2c(=O)n3cccc(C)c3nc2s1 (centres undefined)	none (no result: Shiga toxin inh, AMA1 RON2 block, Cycloheximide cs)
N=c1c2c(-c3ccccc3)c(-c3ccccc3)n(Cc3ccco3)c2ncn1CCCn1ccnc1	Lassa entry inh 11µM, MARV entry inh 3.5µM | WI-38 cytotox inactive | PNC inh conf 25µM | PC3M caspase inactive
O=C(NC(CSCc1ccccc1)C(=O)N/N=C/c1ccc(O)cc1O)c1ccc([N+](=O)[O-])cc1 (centres undefined)	Lassa entry inh 9.2µM, MARV entry inh 4.61µM | WI-38 cytotox inactive | PNC inh conf inconclusive | PC3M caspase inactive
O=C(NCCCN1CCOCC1)C(=O)NCc1ccccc1Cl	MARV entry inh inconclusive
CCN(CC)C(=S)SSC(=S)N(CC)CC	Lassa entry inh 2.91µM, MARV entry inh 3.55µM | WI-38 cytotox inconclusive | PNC inh conf inconclusive | PC3M caspase inactive
O=c1[nH]c(=O)n([C@H]2C[C@H](O)[C@@H](CO)O2)cc1Br	none (no result: Shiga toxin inh, Cycloheximide cs) | HeLa G2M arrest inconclusive
COc1ccc(C(=O)C=Cc2ccc3c(c2)OCO3)cc1OC	none (no result: Shiga toxin inh, Lassa entry inh, Cycloheximide cs, MARV entry inh)
O=C(Nc1ccc(NC(=O)c2ccccc2Cl)cc1)c1cccnc1	MARV entry inh inconclusive
CCCCCCCCCCCCCCCCCC(=O)NCC(COP(=O)([O-])OCC[N+](C)(C)C)OCC (centres undefined)	Lassa entry inh inconclusive, MARV entry inh 20µM (no result: Shiga toxin inh, AMA1 RON2 block, Cycloheximide cs) | HeLa G2M arrest inconclusive
COC(=O)Nc1nc2ccc(C(=O)c3cccs3)cc2[nH]1	Lassa entry inh inconclusive, MARV entry inh 0.159µM! (no result: Shiga toxin inh, Cycloheximide cs) | HeLa G2M arrest 0.0708
CC(=O)Nc1ccc(OS(=O)(=O)O)cc1	none (no result: Lassa entry inh, AMA1 RON2 block, MARV entry inh)
CCCCC(=O)Nc1ccc(NC(=O)c2cccs2)cn1	none (no result: Shiga toxin inh, Cycloheximide cs)
Cc1ccc(C(O)(C(=O)NNC(=O)CN2CCN(C)CC2)c2ccc(C)cc2)cc1	MARV entry inh inconclusive | WI-38 cytotox inactive | PNC inh conf inactive | PC3M caspase inactive
CNS(=O)(=O)c1cccc(C(=O)Nc2cccc(Cl)c2)c1	Cycloheximide cs 35.0 | WI-38 cytotox inactive | PNC inh conf inconclusive | PC3M caspase inactive
CCCCCC(=O)NCC(C)NC(=O)CCCCC (centres undefined)	none
CCC(Br)C(=O)Nc1ccc(OC)cc1 (centres undefined)	none
NNc1nc2ccccc2nc1C(F)(F)F	none
